Reference: PubChem BioAssay (EPA / NIEHS)
Results filed as inconclusive are left out. Activity calls are given as the source filed them. Rule for the calls, unless noted: active = hit-call score of the fitted dose curve at least 0.9, where 1 is the maximum; inactive = score below 0.9.

Assays:
[1] = ATG_TGFb_CIS: Attagene CIS-FACTORIAL HepG2 Assay for human Transforming Growth Factor (TGF) (AID 2282967); settings: HepG2 Attagene CIS TGFb reporter, mRNA transcription; actives raise or lower the signal
How it was run: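 Transient MRTU transfection of HepG2 (FuGene 6). Dose 24 h. TriZol RNA, oligo(dT) RT, PCR, 6-FAM primer extension, HpaI cut, CE. Bidirectional fit, DMSO = baseline.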

[2] = ATG_VDRE_CIS: Attagene CIS-FACTORIAL HepG2 Assay for human Vitamin D Receptor Element (VDRE) (AID 2282968); settings: HepG2 VDRE cis-reporter transcription, actives raise or lower the signal
How it was run: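 Steps: transfect HepG2 with multiple reporter transcription units; dose chemicals 24 h; isolate RNA; RT-PCR; label with 6-FAM primer extension; HpaI digest; capillary electrophoresis. Curves fitted both directions against DMSO.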

[3] = target: Estrogen receptor (Homo sapiens) (UniProt P03372); assay: ATG_ERa_TRANS: Attagene TRANS-FACTORIAL HepG2 Assay for human Estrogen Receptor alpha (ERa) (AID 2282970; active = hit-call score of the fitted dose curve at least 0.9, where 1 is the maximum); settings: HepG2 Attagene TRANS ERa GAL4 reporter, mRNA
Chain of Estrogen receptor (Homo sapiens) (P03372 whole entry, looked up, the tested form may be a part): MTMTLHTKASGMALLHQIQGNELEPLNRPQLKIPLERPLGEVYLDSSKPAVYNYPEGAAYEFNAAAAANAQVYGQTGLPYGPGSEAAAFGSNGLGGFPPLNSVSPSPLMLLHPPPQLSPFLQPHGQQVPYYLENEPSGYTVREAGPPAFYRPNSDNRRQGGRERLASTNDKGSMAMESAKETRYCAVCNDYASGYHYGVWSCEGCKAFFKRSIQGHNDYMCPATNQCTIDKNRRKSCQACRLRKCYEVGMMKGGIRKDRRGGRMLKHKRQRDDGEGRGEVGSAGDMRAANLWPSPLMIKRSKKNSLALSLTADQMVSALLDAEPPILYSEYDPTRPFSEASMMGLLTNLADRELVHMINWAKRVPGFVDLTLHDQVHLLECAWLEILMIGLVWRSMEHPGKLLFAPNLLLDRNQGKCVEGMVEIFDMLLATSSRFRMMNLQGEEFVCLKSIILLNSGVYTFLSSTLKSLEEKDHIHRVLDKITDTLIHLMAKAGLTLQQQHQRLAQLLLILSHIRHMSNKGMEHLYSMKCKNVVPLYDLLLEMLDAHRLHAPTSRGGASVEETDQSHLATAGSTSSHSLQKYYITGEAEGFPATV
How it was run: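 Signal derives from fluorescence of labelled reporter PCR fragments separated by capillary electrophoresis. HepG2 cells transiently carrying multiple GAL4-UAS reporter units were treated 24 hours, and induction above DMSO baseline was fitted as activity.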

[4] = target: X-box-binding protein 1 (Homo sapiens) (UniProt P17861); assay: ATG_Xbp1_CIS: Attagene CIS-FACTORIAL HepG2 Assay for human X-box Binding Protein 1 (XBP1) (AID 2282972); settings: HepG2 XBP1 cis-element reporter, Attagene multiplex; actives raise or lower the signal
Chain of X-box-binding protein 1 (Homo sapiens) (P17861 whole entry, looked up): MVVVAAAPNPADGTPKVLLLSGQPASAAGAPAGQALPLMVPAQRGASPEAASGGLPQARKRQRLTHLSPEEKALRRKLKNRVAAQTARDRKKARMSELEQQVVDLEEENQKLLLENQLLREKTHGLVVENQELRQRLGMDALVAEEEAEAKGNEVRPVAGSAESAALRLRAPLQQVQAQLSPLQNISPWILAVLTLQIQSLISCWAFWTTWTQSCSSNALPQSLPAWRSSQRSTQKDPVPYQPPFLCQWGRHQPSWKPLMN
How it was run: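 Reporter transcripts were quantified by RT-PCR with fluorescent primer extension and capillary electrophoresis after 24 h chemical exposure. Cells: transiently transfected HepG2 carrying cis-regulated reporter constructs; data fitted bidirectionally relative to DMSO.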

[5] = ATG_M_19_TRANS: Attagene TRANS-FACTORIAL HepG2 Assay for M19 Transcription Factor (Internal Marker) (AID 2282974; active = hit-call score of the fitted dose curve at least 0.9, where 1 is the maximum); settings: HepG2 Attagene TRANS-FACTORIAL M19 internal marker reporter
How it was run: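 Cells: human HepG2, transiently transfected with multiplexed reporter transcription units. Exposure: 24 h. Detection: RT-PCR of reporter mRNA with capillary electrophoresis. Analysis: gain-of-signal vs DMSO.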

[6] = ATG_GAL4_TRANS: Attagene TRANS-FACTORIAL HepG2 Assay for GAL4 (Internal Marker) (AID 2282976; active = hit-call score of the fitted dose curve at least 0.9, where 1 is the maximum); settings: HepG2 Attagene TRANS GAL4 internal marker reporter
How it was run: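 Liver HepG2 line bearing multiplexed GAL4-UAS reporter constructs; 24 h chemical treatment. Transcripts were quantified as fluorescent fragments on capillary electrophoresis after RT-PCR and HpaI cut, with activity fitted upward from DMSO.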

[7] = target: Steroid hormone receptor ERR1 (Homo sapiens) (UniProt P11474); assay: ATG_ERRa_TRANS: Attagene TRANS-FACTORIAL HepG2 Assay for human Estrogen-Related Receptor alpha (ERRa) (AID 2282971; active = hit-call score of the fitted dose curve at least 0.9, where 1 is the maximum); settings: HepG2 Attagene TRANS reporter, ERRa transactivation
Chain of Steroid hormone receptor ERR1 (Homo sapiens) (P11474 whole entry, looked up, the tested form may be a part): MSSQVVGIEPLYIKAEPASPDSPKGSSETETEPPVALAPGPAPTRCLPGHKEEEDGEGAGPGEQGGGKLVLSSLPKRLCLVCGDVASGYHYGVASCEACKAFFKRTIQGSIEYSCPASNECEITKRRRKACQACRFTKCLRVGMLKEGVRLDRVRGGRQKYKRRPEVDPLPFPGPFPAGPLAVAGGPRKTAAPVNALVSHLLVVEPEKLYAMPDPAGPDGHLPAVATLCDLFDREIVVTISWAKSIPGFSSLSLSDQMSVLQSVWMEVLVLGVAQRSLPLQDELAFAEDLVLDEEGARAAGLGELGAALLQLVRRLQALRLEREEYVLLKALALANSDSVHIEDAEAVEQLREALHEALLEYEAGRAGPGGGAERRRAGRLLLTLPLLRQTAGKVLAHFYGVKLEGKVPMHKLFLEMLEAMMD
How it was run: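 Signal gain relative to DMSO for an ERRa-Gal4 chimeric receptor, read as reporter mRNA by RT-PCR/capillary electrophoresis. Human HepG2 liver cells, transient multiplex reporter transfection, 24 h chemical exposure.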

[8] = ATG_TAL_CIS: Attagene CIS-FACTORIAL HepG2 Assay for human TAL Basal Promoter (AID 2282966); settings: HepG2 Attagene cis-factorial TAL promoter reporter; actives raise or lower the signal;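 note: background control endpoint measuring basal TAL promoter reporter mRNA not a specific factor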
How it was run: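 Human hepatoma HepG2 cells, transfected with promoter-regulated reporter units, were treated 24 h. Reporter transcript levels, measured through RT-PCR and capillary electrophoresis, were fitted for gain or loss relative to DMSO.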

[9] = target: Nuclear receptor subfamily 1 group I member 3 (Homo sapiens) (UniProt Q14994); assay: ATG_CAR_TRANS: Attagene TRANS-FACTORIAL HepG2 Assay for human Constitutive Androstane Receptor (CAR) (AID 2282969; active = hit-call score of the fitted dose curve at least 0.9, where 1 is the maximum;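 note: activators raise reporter mRNA above DMSO so AC50 marks induction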); settings: HepG2 Attagene TRANS-FACTORIAL CAR reporter
Chain of Nuclear receptor subfamily 1 group I member 3 (Homo sapiens) (Q14994 whole entry, looked up, the tested form may be a part): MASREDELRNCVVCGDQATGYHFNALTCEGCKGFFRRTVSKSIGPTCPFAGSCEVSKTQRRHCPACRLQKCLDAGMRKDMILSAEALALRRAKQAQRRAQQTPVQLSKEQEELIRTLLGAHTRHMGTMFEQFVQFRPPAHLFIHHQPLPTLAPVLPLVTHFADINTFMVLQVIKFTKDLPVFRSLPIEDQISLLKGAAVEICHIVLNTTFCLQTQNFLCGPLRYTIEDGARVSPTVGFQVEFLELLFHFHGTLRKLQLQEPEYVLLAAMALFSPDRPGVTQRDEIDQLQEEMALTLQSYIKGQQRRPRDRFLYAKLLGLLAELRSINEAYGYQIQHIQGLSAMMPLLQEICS
How it was run: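 Steps: transient transfection of HepG2 with multiple GAL4-UAS reporter units; 24 h compound incubation; RNA isolation, RT-PCR, 6-FAM primer extension, HpaI digest; capillary electrophoresis. Gain-of-signal relative to DMSO negative control.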

Measured: AC50

Brc1ccccn1
not listed: [7] | [8] | [9]
inactive: all other assays above

O=C1C=CC(=O)N1c1ccccc1
not listed: [4] | [8] | [9]
inactive: all other assays above

FC(F)(F)C(F)(F)C(F)(F)CC1CO1 (centres undefined)
inactive: [2] | [3] | [7] | [4] | [6]

CCC(=O)OC(C)c1ccccc1 (centres undefined)
not listed: [3] | [7]
inactive: all other assays above

FC(F)(F)C(F)(F)C(F)(F)C(F)(F)C(F)(F)C(F)(F)C(F)(F)CCI
active: [3] 24.5 µM
not listed: [8] | [9]
inactive: all other assays above

CC(C)C(=O)OCc1ccccc1
inactive: [8] | [2] | [4] | [5] | [6]

CCC/C=C/CO
not listed: [3] | [7]
inactive: all other assays above

O=S(=O)(Cl)C(F)(F)C(F)(F)C(F)(F)C(F)(F)C(F)(F)C(F)(F)C(F)(F)C(F)(F)F
active: [3] 20.7 µM
not listed: [6] | [9]
inactive: all other assays above

N#Cc1ccccc1O
inactive: [8] | [1] | [2] | [9] | [4]

O=C(c1ccccc1)c1ccc(O)cc1O
active: [3] 1.33 µM
not listed: [2] | [7]
inactive: all other assays above

CCCC(=O)OCC(COC(=O)CCC)OC(=O)CCC
inactive: [8] | [2] | [4] | [6]

O=C(O)CCC(F)(F)C(F)(F)C(F)(F)C(F)(F)C(F)(F)C(F)(F)C(F)(F)F
inactive: [8] | [1] | [2] | [3] | [5]

OCCCCC(F)(F)C(F)(F)C(F)(F)C(F)(F)F
inactive: [8] | [1] | [2] | [3] | [4]

C[C@]12CC[C@H]3C(=CCc4cc(O)ccc43)[C@@H]1CCC2=O
not listed: [3]
inactive: all other assays above

O=C(O)C(F)(F)C(F)(F)C(F)(F)OC(F)(C(F)(F)F)C(F)(F)F
not listed: [7] | [9]
inactive: all other assays above

COCCC(=O)OC
not listed: [4] | [7] | [9]
inactive: all other assays above

CSc1ccc(Cl)cc1
inactive: [8] | [1] | [2] | [3] | [5]

CC(C)OC(=O)COc1ccc(Cl)cc1Cl
inactive: [8] | [1] | [9] | [3] | [6]

CCCCCCCCCCCCC[N+](C)(C)Cc1ccccc1
inactive: [8] | [2] | [3]

CCOC(=O)C1CC(=O)C(=C(O)C2CC2)C(=O)C1 (centres undefined)
inactive: [8] | [1] | [2] | [4] | [6]

OC(O)C(F)(F)C(F)(F)F
not listed: [1] | [5] | [9]
inactive: all other assays above

O=S(=O)(O)CCC(F)(F)C(F)(F)C(F)(F)C(F)(F)C(F)(F)C(F)(F)C(F)(F)C(F)(F)F
not listed: [5] | [9]
inactive: all other assays above

C=C(C)C(=O)OCC(F)(F)C(F)(F)C(F)(F)C(F)F
not listed: [9]
inactive: all other assays above

OCCCc1cccnc1
not listed: [5] | [7] | [9]
inactive: all other assays above

CN(N=O)C(=O)N[C@@H]1[C@@H](O)[C@H](O)[C@@H](CO)O[C@@H]1O
inactive: [8] | [2] | [9] | [4] | [5]

CC(=O)CCC(C)C
inactive: [9] | [3] | [4] | [5]

O=S(=O)(OCC(F)(F)F)C(F)(F)C(F)(F)C(F)(F)C(F)(F)F
active: [8] 150 µM
not listed: [3]
inactive: all other assays above

OCC1CCCO1 (centres undefined)
inactive: [8] | [1] | [2] | [4]

CCOCN(C(=O)CS(=O)(=O)O)c1c(C)cccc1CC
not listed: [5] | [7] | [9]
inactive: all other assays above
